The record followed here is PubChem BioAssay (Tox21).

Inconclusive results are not listed. Where a call stands in place of a potency, no number is given. Unmarked numbers belong to inactive results. Active and inactive are the calls of the source. Calls come from the whole dose curve.

This assay deals with Peroxisome proliferator-activated receptor gamma (Homo sapiens) (UniProt P37231). In words: qHTS assay to identify small molecule antagonists of the peroxisome proliferator-activated receptor gamma (PPARg) signaling pathway (AID 743191). Note: nearly all actives have a fitted effect of over 30% in size. The settings on record: HEK293H PPARg-UAS-bla, beta-lactamase ratio, antagonist, 17 h; series mostly up to 62.6 µM. The source says: U.S. Tox21 Program National Center for Advancing Translational Sciences [NCATS] NIH Chemical Genomics Center [NCGC] U.S. Environmental Protection Agency [EPA] National Institutes of Environmental Health Sciences [NIEHS] National Toxicology Program [NTP] U.S. Food and Drug Administration [FDA] Tox21 Assay Overview: The peroxisome proliferator-activated receptors (PPARs) are lipid-activated transcription factors of the nuclear receptor superfamily with three distinct subtypes namely PPAR alpha, PPAR delta (also called PPAR beta) and PPAR gamma (PPARg). All these subtypes heterodimerize with Retinoid X receptor (RXR) and these heterodimers regulate transcription of various genes. PPAR-gamma receptor (glitazone receptor) is involved in the regulation of glucose and lipid metabolism. To identify the compounds that inhibit PPAR-gamma signaling, GeneBLAzer PPAR gamma UAS-bla HEK293H cell line (Invitrogen, Carlsbad, CA, USA) containing a beta-lactamase reporter gene under control of an Upstream Activator Sequence (UAS) was used to screen the Tox21 compound library.
Peroxisome proliferator-activated receptor gamma (Homo sapiens), sequence (P37231 whole entry, looked up): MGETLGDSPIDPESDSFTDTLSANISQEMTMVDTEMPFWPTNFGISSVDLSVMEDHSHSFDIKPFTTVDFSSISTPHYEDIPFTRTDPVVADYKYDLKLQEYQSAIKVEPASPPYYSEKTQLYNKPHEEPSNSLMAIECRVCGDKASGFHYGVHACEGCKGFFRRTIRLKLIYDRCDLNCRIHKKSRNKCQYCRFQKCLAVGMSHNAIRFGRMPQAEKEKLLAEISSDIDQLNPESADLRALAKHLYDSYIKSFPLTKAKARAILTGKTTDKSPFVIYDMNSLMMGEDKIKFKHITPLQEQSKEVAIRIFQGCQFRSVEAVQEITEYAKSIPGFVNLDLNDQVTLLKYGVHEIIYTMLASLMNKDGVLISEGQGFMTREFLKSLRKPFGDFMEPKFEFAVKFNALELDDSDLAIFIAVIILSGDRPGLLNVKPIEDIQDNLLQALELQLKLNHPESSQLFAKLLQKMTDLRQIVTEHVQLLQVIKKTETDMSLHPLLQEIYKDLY
Tox21 Assay Protocol Summary: PPARg-bla cells were dispensed at 3000 cells/6uL/well in 1536-well black wall/clear bottom plates using a Multidrop Combi (Thermo Fisher Scientific, Waltham, MA) dispenser. After the assay plates were incubated at 37C and 5% CO2 for 5 h, 23 nL of compounds dissolved in DMSO, positive controls or DMSO only was transferred to the assay plate by a Pintool station (Kalypsys, San Diego, CA). The assay plates were incubated at 37C for 17 h. After 1 uL of LiveBLAzerTM B/G FRET substrate was added using a Bioraptr Flying Reagent Dispenser (FRD) workstation (Beckman Coulter, Indianapolis, IN, USA), the plates were incubated at room temperature for 1 h, and fluorescence intensity was measured by an Envision plate reader (PerkinElmer, Shelton, CT).
In general terms: qHTS replaces the single test concentration by a dilution series.
For `Cc1ccc(S(=O)(=O)O)c(C)c1`, the Potency result is “inactive”.

Turning to `COc1ccc(C2CNC(=O)C2)cc1OC1CCCC1` (stereo not given), the Potency result was “inactive”.

On to `CCC(CC)CO`, for which the Potency result was “inactive”. Same read-out and setting: the same measure for `CCCOC(=O)C(C)O` (stereo not given): “inactive”. In the case of `O=S(O)(O)=S`, the ratio activity, negative = inhibition is 10.9% [at 5.95 µM]. As for `O=C(O)c1cc(Br)c(O)c(Br)c1`, the Potency entry was “inactive”. On the same count and under the same terms, for `CCOCCOCCOCC` the value was “inactive”; for `Nc1ccc(S(=O)(=O)Nc2ccc(Cl)nn2)cc1`, “inactive”; for `Nc1nnc(-c2cccc(Cl)c2Cl)c(N)n1`, “inactive”. On the same count and under the same terms, the same measure for `CC(C)NCC(O)COc1ccc(COCCOC(C)C)cc1` (stereo not given): “inactive”; for `COC(=O)CCCCCCCC(=O)OC`: “inactive”; for `Cc1cccc(OCC(O)CNC(C)(C)C)c1C` (stereo not given): “inactive”.

With `COc1nccnc1NS(=O)(=O)c1ccc(N)cc1`, the Potency result was “inactive”.

For the compound `COCCOC(=O)C1=C(C)NC(C)=C(C(=O)OC(C)C)C1c1cccc([N+](=O)[O-])c1` (stereo not given), the Potency result is “inactive”.

Regarding `CC(COC(C)(C)C)OCCCO` (stereo not given), the Potency result was “inactive”. Still for that read-out and setting: the same measure for `c1ccc2nccnc2c1`: “inactive”; for `NNc1nnc(NN)c2ccccc12`: “inactive”.

`Cc1cc(C(C)(C)C)c(O)c(C)c1CC1=NCCN1`: the Potency result was “inactive”. The same measure, in the same setting: for `CCCCCOC(=O)CCC` the value was “inactive”. Turning to `C=COCCOCCOCCOC=C`, the Potency result was “inactive”. On the same count and under the same terms, the same measure for `CC(CN)CC(C)(C)CCN` (stereo not given): “inactive”. The same measure, in the same setting: for `O=C(NCCN1CCOCC1)c1ccc(Cl)cc1` the value was “inactive”; for `C[C@@H]1O[C@@H](O[C@@H]2[C@@H](O)[C@H](OCCc3ccc(O)c(O)c3)O[C@H](CO[C@@H]3O[C@H](CO)[C@@H](O)[C@H](O)[C@H]3O)[C@H]2OC(=O)/C=C/c2ccc(O)c(O)c2)[C@H](O)[C@H](O)[C@H]1O`, “inactive”; for `C=C(C)C(=O)OCC(C)(C)COC(=O)C(=C)C`, “inactive”. For `C[Si](C)=O`, the ratio activity, negative = inhibition was 8.93% [at 5.95 µM].

For `COc1cc2c(cc1OC)[C@@H]1CC(=O)[C@@H](CC(C)C)CN1CC2`, the Potency entry is “inactive”. Still for that read-out and setting: for `CCOC(=O)[C@H](CCc1ccccc1)N[C@@H](C)C(=O)N1C(=O)N(C)C[C@H]1C(=O)O` the value was “inactive”.

Consider `CC(=O)Nc1ccc(S(=O)(=O)Cl)cc1`, for which the Potency entry is “inactive”.

Take `CCCCC(CC)COCCO` (stereo not given): the Potency result is “inactive”. Turning to `CC(C)C(=O)OCc1cccc(OC(=O)[C@@H]2N3C(=O)[C@@H](NC(=O)Cc4ccccc4)[C@H]3SC2(C)C)c1`, the Potency entry is “inactive”. Same read-out and setting: for `CC(C)CCCCOC(=O)c1ccccc1C(=O)OCCCCC(C)C` the value was “inactive”; for `CC(=O)c1sc(C)nc1C`, “inactive”; for `Cc1cc(Cl)c(C)cc1Cl`, “inactive”. Still for that read-out and setting: for `O=C(OCC(COC(=O)c1cccnc1)(COC(=O)c1cccnc1)COC(=O)c1cccnc1)c1cccnc1` the value was “inactive”; for `CC(=O)CCCCn1c(=O)c2c(ncn2C)n(C)c1=O`, “inactive”. The same measure, in the same setting: for `CCc1ccc(C=O)cc1` the value was “inactive”; for `O=C1CC(c2ccc(Cl)cc2)CC(=O)N1`, “inactive”; for `CCCCCCOC(=O)CC`, “inactive”. Regarding `CN(C)CCOCCO`, the Potency entry was “inactive”. For the compound `C[C@@H](O)[C@H]1C(=O)N2C(C(=O)O)=C(SCCN=CN)C[C@H]12`, the Potency result was “inactive”.
